HSP90 inh – HSP90 inhibitors, primary screen, cell lysate, luminescence | Heat shock protein HSP 90 (rabbit reticulocyte lysate; luciferase refolding) | Rabbit reticulocyte lysate, luciferase refolding luminescence, 3 h | inhibition, % at 5.6 µM | 290,000 tested, 0.91% active | AID 1789, 2009;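 active means inhibition above the screen-wide mean plus 3 SD, computed separately per campaign, cut at about 16% in these data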;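 further: inhibitors lower the luminescence because luciferase stays unfolded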
aDG glyco act – activators of alpha-DG glycosylation, primary screen, uHTS, Pro5-aDG cells, AlphaScreen; activation, % at 10 µM; alpha-DG glycosylation AlphaScreen (IIH6); 0% Pro5, 100% B10-LARGE cell signal; AID 624168, 2012; 360,000 tested, 0.22% active;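 active means activation of at least 8% versus controls, or a plate z-score of at least 8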;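 further: Pro5 are CHO cells carrying HIG-tagged alpha-DG that lacks glycosylation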
LMP1 NFkB inh – EBV LMP1-driven NF-kappaB luciferase reporter inhibitors, primary screen, cell-based, luminescence, single point. LMP1-induced NF-kappaB luciferase reporter cells. inhibition, % at 12.5 µM. 350,000 tested, 0.69% active. AID 504558, 2011; in the data active means inhibition above about 41%; inconclusive means no clear call, values can overlap the other calls
TWEAK Fn14 block – inhibitors of TWEAK-Fn14 signaling, primary screen, luciferase reporter cells, uHTS; TWEAK-stimulated Fn14 reporter cells, luciferase luminescence, 8 h; inhibition, % at 10 µM; 360,000 tested, 2% active; AID 1159606, 2016; in the data active means inhibition above about 50%
LGR2 inh – inhibitors of bursicon-induced LGR2 CRE-luciferase signal, primary screen, cell-based, HEK293, CRE-luciferase reporter, bursicon stimulation; Drosophila bursicon receptor LGR2 (rickets); bursicon-stimulated, 4 h; inhibition, % at 9.99 µM; 380,000 tested, 0.35% active; AID 720647, 2013;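 active means drop in luminescence signal, shown as inhibition above about 50% in the replicate tests, limit read from the data, passing the limit was not always enough; inconclusive means probably only some replicates passing the limit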;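 further: agonist challenge used bursicon conditioned medium at about half maximal strength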
TROY signal inh – inhibitors of TROY-driven NF-kB signaling, primary screen, Q293 LMP1-TROYcd cells, NF-kB luciferase, uHTS; 360,000 tested, 0.98% active; inhibition, % at 10 µM; AID 1347056, 2019; Q293 LMP1-TROYcd NF-kB luciferase reporter, 4 h;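 active means compounds whose plate-normalised and pattern-corrected inhibition of the luciferase reporter signal at the single screening dose is 50% or more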
Large screens that a line does not name were inactive; ! = not active in a repeat. In the library only some 2.6% were active in any assay of this set; here they are far more common.

CC(O)c1cccc(NC(=O)CC(c2ccccc2)c2ccccc2)c1 (configuration not stated)	TWEAK Fn14 block 86
Cc1nc(C)c(C(=O)Nc2nc3c(C)cccc3s2)o1	TWEAK Fn14 block 70
Cc1ccc(S(=O)(=O)N(C)C[C@@H]2Oc3c(NC(=O)c4nc5ccccc5s4)cccc3C(=O)N([C@@H](C)CO)C[C@@H]2C)cc1	none (no result: HSP90 inh, aDG glyco act, LMP1 NFkB inh, TWEAK Fn14 block, TROY signal inh)
CC(C)Oc1ccc(CSC(=N)N)cc1	TWEAK Fn14 block 65 (no result: LGR2 inh)
CC(C)C#Cc1ccc([C@@H]2[C@H](C#N)N(C(=O)C3CC3)[C@H]2CO)cc1	none (no result: HSP90 inh, aDG glyco act, LMP1 NFkB inh, TWEAK Fn14 block, TROY signal inh)
CN(C)c1ccc(C2Nc3ccccc3C(=O)N2CCCN2CCOCC2)cc1 (configuration not stated)	TWEAK Fn14 block 56
O=C(/C=C/c1ccccc1[N+](=O)[O-])Oc1ccccc1	none (no result: aDG glyco act, LMP1 NFkB inh, TWEAK Fn14 block, LGR2 inh, TROY signal inh)
CS(=O)(=O)N1CC(=O)N2[C@H](CO)[C@@H](c3ccc(C#CC4CCCC4)cc3)[C@H]2C1	none (no result: HSP90 inh, aDG glyco act, LMP1 NFkB inh, TWEAK Fn14 block, TROY signal inh)
CC(=O)N(Cc1cc2c(C)cc(C)cc2[nH]c1=O)C1CCCCC1	none (no result: LGR2 inh)
OCCN(CCO)c1ccc2ccccc2c1	none
c1ccc(-c2ccc(C3=Nn4c(nnc4-c4cc(-c5ccccc5)n[nH]4)SC3)cc2)cc1	none
COc1ccc(C2C(C)C3(O)CC(C#N)(C(=O)N3)C2(C#N)C#N)cc1 (configuration not stated)	none
O=C(O)c1cccc(-c2noc(-c3cccc(Cl)c3)n2)c1	LMP1 NFkB inh 80, LGR2 inh 84 (no result: HSP90 inh)
CN=c1scc(-c2cccs2)n1/N=C/c1ccccc1O	HSP90 inh 77.9, LMP1 NFkB inh 84.5, TWEAK Fn14 block 108.0, LGR2 inh 100.0, TROY signal inh 88.2
Cc1ccc(C(=O)Nc2cccc(C(F)(F)F)c2)cc1Nc1ncnc2nc[nH]c12	LMP1 NFkB inh 44 (no result: HSP90 inh)
CCc1ccccc1-n1ncc(C(=O)Nc2ccc(OC)cc2)c1C	LMP1 NFkB inh 78.6 (no result: HSP90 inh)
S=C(Nc1ccc(Nc2ccccc2)cc1)Nc1ccccn1	aDG glyco act 9.4
Nc1nc(SCC(=O)C23CC4CC(CC(C4)C2)C3)n[nH]1	TWEAK Fn14 block 72.0 (no result: LGR2 inh, TROY signal inh)
C[C@@H]1CN([C@@H](C)CO)C(=O)c2cccc(NC(=O)c3ccncc3)c2O[C@@H]1CN(C)C(=O)Nc1ccc2c(c1)OCO2	none (no result: HSP90 inh, aDG glyco act, LMP1 NFkB inh, TWEAK Fn14 block, TROY signal inh)
O=C(C[C@H]1C[C@@H]2c3cc(NC(=O)CC4CC4)ccc3O[C@@H]2[C@@H](CO)O1)NCc1ccccn1	none (no result: HSP90 inh, aDG glyco act, LMP1 NFkB inh, TWEAK Fn14 block, TROY signal inh)
COc1ccc(N2Cc3ccccc3C2=O)cc1	LMP1 NFkB inh 81
Cn1c(=O)cc(SCC(=O)NCc2ccco2)c2ccccc21	none (no result: LGR2 inh)
COc1ccccc1N1CCN(CCCCN2C(=O)C3CCCN3C2=O)CC1 (configuration not stated)	none (no result: HSP90 inh)
COc1ccc(S(=O)(=O)N(C)C[C@H]2Oc3ccc(NS(=O)(=O)c4cccs4)cc3C(=O)N([C@@H](C)CO)C[C@@H]2C)cc1	none (no result: HSP90 inh, aDG glyco act, LMP1 NFkB inh, TWEAK Fn14 block, TROY signal inh)
COc1ccc2nc(NC(=O)C3CCN(S(=O)(=O)c4cccc5nsnc45)CC3)sc2c1	TWEAK Fn14 block 97, TROY signal inh 61 (no result: LGR2 inh)
CNC(=O)C[C@@H]1CC[C@H]2[C@H](COc3ccc(NS(=O)(=O)c4ccccc4C)cc3C(=O)N2C)O1	none (no result: HSP90 inh, aDG glyco act, LMP1 NFkB inh, TWEAK Fn14 block, TROY signal inh)
CN(CC(=O)O)S(=O)(=O)c1cc(Cl)ccc1Cl	TROY signal inh 57
CC12CCC(=O)C=C1CCC1C2C(=O)CC2(C)C1CC[C@]2(O)C(=O)CO (some centres not stated)	TWEAK Fn14 block 77.8
CCOC(=O)NNC(=O)CCn1c2c(c3ccccc31)CCCC2	TWEAK Fn14 block 59
CN(c1ccc(O)cc1)c1nc(-c2ccccc2)cs1	TWEAK Fn14 block 55
O=C(NN1C(=O)C2C3C=CC(C4CC34)C2C1=O)c1cccc(Cl)c1 (configuration not stated)	LMP1 NFkB inh 71
COc1ccc(-c2nn(-c3ccccc3)cc2/C=N/NC(=O)c2ccc3c(c2)OCO3)cc1	none (no result: aDG glyco act, LMP1 NFkB inh, TWEAK Fn14 block, LGR2 inh, TROY signal inh)
CN(C)c1cccc2c(C=C(C#N)C#N)ccc(N(C)C)c12	none
O=C(C1=C(c2ccccc2)C(=O)c2ccccc2C1=O)c1ccccc1	HSP90 inh 74, LMP1 NFkB inh 90, TWEAK Fn14 block 97, TROY signal inh 62 (no result: LGR2 inh)
O=C(Nc1ccc(Cl)c(Cl)c1)Nc1ccccc1C(=O)O	HSP90 inh 18
O=S1(=O)CC(N2CCCCC2)C(N2CCCCC2)C1 (configuration not stated)	LMP1 NFkB inh 51 (no result: LGR2 inh)
Brc1ccc(-c2ccccc2)cc1	none (no result: HSP90 inh)
O=c1c(Br)ccc(Br)cc1Br	TWEAK Fn14 block 104 (no result: HSP90 inh)
CC1CCN(C2=NC(=O)/C(=C/c3cn(-c4ccccc4)nc3-c3cccc(S(=O)(=O)N(C)C)c3)S2)CC1	TWEAK Fn14 block 76 (no result: LGR2 inh, TROY signal inh)
Cc1ccc2nc(-c3ccc(SCC(=O)N4CCc5ccccc54)nc3)[nH]c2c1	TWEAK Fn14 block 53
O=C(Nc1ccc(Cl)cc1)c1ccc2snnc2c1	LMP1 NFkB inh 80
COc1ccccc1N(C)S(=O)(=O)c1ccc(C(=O)Nc2ccc3nc(C)sc3c2)cc1	TROY signal inh 50
C[C@H]1CCCCO[C@@H](CN(C)Cc2ccc(C(=O)O)cc2)[C@@H](C)CN([C@@H](C)CO)C(=O)c2cc(NC(=O)Nc3ccc(F)cc3)ccc2O1	none (no result: HSP90 inh, aDG glyco act, LMP1 NFkB inh, TWEAK Fn14 block, TROY signal inh)
O=C(Nc1ccc2c(c1)OCCO2)C(c1cc2ccccc2o1)N1CCC(Cc2ccccc2)CC1 (configuration not stated)	TWEAK Fn14 block 89.5, TROY signal inh 85.1 (no result: HSP90 inh, LMP1 NFkB inh)
CCCN1[C@H](C(=O)OC)[C@@H](CO)[C@@H]2Cn3c(ccc(C4=CCCCC4)c3=O)[C@@H]21	none (no result: HSP90 inh, aDG glyco act, LMP1 NFkB inh, TWEAK Fn14 block, TROY signal inh)
O=c1cc(-c2ccc3c(c2)OCO3)oc2ccccc12	none
CC1CC(C)CN(S(=O)(=O)c2ccc(NC(=O)CCN3C(=O)C4CC=CCC4C3=O)cc2)C1 (configuration not stated)	LMP1 NFkB inh 72 (no result: HSP90 inh)
COc1ccc(-c2nn(-c3ccccc3)cc2/C=N/NC(=O)c2ccc(Br)o2)cc1	TWEAK Fn14 block 94, TROY signal inh 76 (no result: LGR2 inh)
CCCNS(=O)(=O)c1ccc(CCC(=O)Nc2cc(Cl)ccc2Oc2ccccc2)cc1	TWEAK Fn14 block 66.1 (no result: LGR2 inh)
O=C1c2ccccc2CN1c1ccccc1	none
O=C(NCCC1=CCCCC1)NC12CC3CC(CC(C3)C1)C2	TROY signal inh 62.6 (no result: LGR2 inh)
COc1ccc(C(C)(O)c2nc(-c3cccc(C#N)c3)cs2)cc1 (configuration not stated)	none (no result: HSP90 inh, LMP1 NFkB inh)
Cn1c(=NC(=O)c2ccc(S(=O)(=O)N3CCCc4ccccc43)cc2)sc2cc(S(C)(=O)=O)ccc21	none
O=S(=O)(/C(=C/c1ccc(C(F)(F)F)cc1)c1nc2ccccc2[nH]1)c1ccccc1	TWEAK Fn14 block 63, LGR2 inh inconclusive
CCOc1ccc(CN2CCN(Cc3c(C)nn(CC)c3C)CC2CCO)cc1 (configuration not stated)	TWEAK Fn14 block 76
C[C@@H]1CCCCO[C@@H](CN(C)C(=O)Nc2ccc(F)cc2)[C@H](C)CN([C@H](C)CO)C(=O)c2cc(NS(=O)(=O)c3ccc(Cl)cc3)ccc2O1	none (no result: HSP90 inh, aDG glyco act, LMP1 NFkB inh, TWEAK Fn14 block, TROY signal inh)
